Reference: paper PMC7862700, “An all-to-all approach to the identification of sequence-specific readers for epigenetic DNA modifications on cytosine”

What was measured:
Assay in all cases: DAPPL (digital affinity profiling via proximity ligation, sequencing); 10 mM Tris-HCl pH 7.5, 50 mM NaCl, 1 mM DTT, 4% glycerol, room temperature, 30 min; GST-TFs on glutathione beads, 16-mer random dsDNA library, 0.1% formaldehyde crosslink after washing; high values mean tight binding
FEV = target: T1, FEV (Homo sapiens, UniProt Q99581 1-238); conditions: protein: recombinant; tags: N-terminal GST; dsDNA, one strand shown
T1 sequence: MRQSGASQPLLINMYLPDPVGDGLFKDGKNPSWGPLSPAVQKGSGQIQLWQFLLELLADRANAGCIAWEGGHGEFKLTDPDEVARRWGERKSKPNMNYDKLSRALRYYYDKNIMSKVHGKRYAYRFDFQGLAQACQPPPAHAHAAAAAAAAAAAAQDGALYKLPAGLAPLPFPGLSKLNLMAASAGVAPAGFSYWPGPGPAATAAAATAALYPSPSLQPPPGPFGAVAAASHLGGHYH
Method in brief: (§1)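 The binding signal reported is, for every hexamer, its read frequency for a factor over its read frequency for the tag-only sample. Reads came from pools of yeast-expressed, GST-fused human transcription factors on glutathione beads, barcoded with DNA and mixed with that sample, which were incubated with 200 nmole of a random double-stranded 16-mer DNA library in Tris/NaCl/DTT/glycerol buffer at room temperature for 30 min. After washing, the pools were crosslinked with 0.1% formaldehyde, proximity-ligated with BsaI/T4 ligase for 1 h at 37 °C, PCR-amplified and sequenced on an Illumina NextSeq500.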

ETV5 = ETV5 (Homo sapiens, UniProt P41161 1-510); conditions: protein: recombinant; tags: N-terminal GST; dsDNA, one strand shown
Method in brief: as §1

HSF1 = HSF1 (Homo sapiens, UniProt Q00613 1-529); conditions: protein: recombinant; tags: N-terminal GST; chain copies: 3; dsDNA, one strand shown
Method in brief: as §1

SPIC = target: T2, SPIC (Homo sapiens, UniProt Q8N5J4 1-248); conditions: protein: recombinant; tags: N-terminal GST; dsDNA, one strand shown
T2 sequence: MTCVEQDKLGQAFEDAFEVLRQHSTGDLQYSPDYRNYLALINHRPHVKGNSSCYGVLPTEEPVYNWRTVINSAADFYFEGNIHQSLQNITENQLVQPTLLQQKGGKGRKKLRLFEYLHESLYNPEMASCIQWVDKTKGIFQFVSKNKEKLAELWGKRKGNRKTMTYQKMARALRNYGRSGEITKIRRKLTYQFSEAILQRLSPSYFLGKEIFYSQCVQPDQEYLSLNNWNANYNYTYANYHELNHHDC
Method in brief: as §1

ELF4 = ELF4 (Homo sapiens, UniProt Q99607 1-663); conditions: protein: recombinant; tags: N-terminal GST; dsDNA, one strand shown
Method in brief: as §1

ELK4 = target: T3, ELK4 (Homo sapiens, UniProt P28324-2 1-405); conditions: protein: recombinant; tags: N-terminal GST; dsDNA, one strand shown
T3 sequence: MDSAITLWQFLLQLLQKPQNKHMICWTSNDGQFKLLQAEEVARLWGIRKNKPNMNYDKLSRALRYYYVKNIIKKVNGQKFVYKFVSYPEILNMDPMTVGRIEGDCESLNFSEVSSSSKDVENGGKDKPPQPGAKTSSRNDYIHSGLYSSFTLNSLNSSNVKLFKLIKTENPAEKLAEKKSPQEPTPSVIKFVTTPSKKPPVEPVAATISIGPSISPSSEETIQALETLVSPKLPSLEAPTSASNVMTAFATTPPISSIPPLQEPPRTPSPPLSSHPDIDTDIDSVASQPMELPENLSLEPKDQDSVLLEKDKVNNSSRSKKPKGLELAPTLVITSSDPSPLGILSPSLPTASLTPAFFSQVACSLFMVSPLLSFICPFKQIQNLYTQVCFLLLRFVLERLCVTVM
Method in brief: as §1

ETV2 = target: T4, ETV2 (Homo sapiens, UniProt O00321 1-342); conditions: protein: recombinant; tags: N-terminal GST; dsDNA, one strand shown
T4 sequence: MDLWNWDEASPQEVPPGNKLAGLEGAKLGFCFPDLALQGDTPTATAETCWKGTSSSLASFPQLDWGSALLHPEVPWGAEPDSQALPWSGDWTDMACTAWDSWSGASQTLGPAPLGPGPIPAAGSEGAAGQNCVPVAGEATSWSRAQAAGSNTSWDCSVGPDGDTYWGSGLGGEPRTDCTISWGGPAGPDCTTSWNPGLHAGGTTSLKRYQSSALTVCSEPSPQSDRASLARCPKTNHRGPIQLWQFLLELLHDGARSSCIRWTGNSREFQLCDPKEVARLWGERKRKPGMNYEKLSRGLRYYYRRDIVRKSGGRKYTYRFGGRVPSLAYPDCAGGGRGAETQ
Method in brief: as §1

ELF3 = target: T5, ELF3 (Homo sapiens, UniProt P78545 1-371); conditions: protein: recombinant; tags: N-terminal GST; dsDNA, one strand shown
T5 sequence: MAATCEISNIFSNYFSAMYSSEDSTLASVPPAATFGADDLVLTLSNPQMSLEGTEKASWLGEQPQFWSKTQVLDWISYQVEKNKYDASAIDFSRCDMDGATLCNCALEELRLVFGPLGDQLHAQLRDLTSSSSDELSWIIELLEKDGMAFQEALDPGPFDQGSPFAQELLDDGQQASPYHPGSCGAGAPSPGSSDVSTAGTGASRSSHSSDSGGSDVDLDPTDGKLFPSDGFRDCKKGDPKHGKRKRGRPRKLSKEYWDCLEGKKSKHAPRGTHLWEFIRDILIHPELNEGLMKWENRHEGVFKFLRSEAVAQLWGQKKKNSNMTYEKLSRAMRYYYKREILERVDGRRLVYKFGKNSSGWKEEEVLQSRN
Method in brief: as §1

CRX = CRX (Homo sapiens, UniProt O43186 1-299); conditions: protein: recombinant; tags: N-terminal GST; dsDNA, one strand shown
Method in brief: as §1

ETV1 = ETV1 (Homo sapiens, UniProt P50549 1-477); conditions: protein: recombinant; tags: N-terminal GST; dsDNA, one strand shown
Method in brief: as §1

ERF = target: T6, ERF (Homo sapiens, UniProt P50548 1-548); conditions: protein: recombinant; tags: N-terminal GST; dsDNA, one strand shown
T6 sequence: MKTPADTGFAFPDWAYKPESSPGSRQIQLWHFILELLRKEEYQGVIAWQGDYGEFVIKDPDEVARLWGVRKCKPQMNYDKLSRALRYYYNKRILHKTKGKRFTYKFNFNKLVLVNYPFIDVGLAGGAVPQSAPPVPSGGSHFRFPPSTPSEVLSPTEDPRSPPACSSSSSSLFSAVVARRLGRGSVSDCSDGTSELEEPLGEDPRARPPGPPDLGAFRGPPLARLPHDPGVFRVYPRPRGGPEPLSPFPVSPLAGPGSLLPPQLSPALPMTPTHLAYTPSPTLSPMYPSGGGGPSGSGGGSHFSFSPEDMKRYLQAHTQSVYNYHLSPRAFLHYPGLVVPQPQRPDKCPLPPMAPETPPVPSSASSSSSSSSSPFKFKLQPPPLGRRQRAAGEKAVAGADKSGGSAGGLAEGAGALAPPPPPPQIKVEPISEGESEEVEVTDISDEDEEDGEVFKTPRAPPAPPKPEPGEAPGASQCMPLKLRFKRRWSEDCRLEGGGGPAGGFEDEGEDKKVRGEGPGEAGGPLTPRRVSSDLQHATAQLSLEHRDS
Method in brief: as §1

ETV3L = target: T7, ETV3L (Homo sapiens, UniProt Q6ZN32 1-361); conditions: protein: recombinant; tags: N-terminal GST; dsDNA, one strand shown
T7 sequence: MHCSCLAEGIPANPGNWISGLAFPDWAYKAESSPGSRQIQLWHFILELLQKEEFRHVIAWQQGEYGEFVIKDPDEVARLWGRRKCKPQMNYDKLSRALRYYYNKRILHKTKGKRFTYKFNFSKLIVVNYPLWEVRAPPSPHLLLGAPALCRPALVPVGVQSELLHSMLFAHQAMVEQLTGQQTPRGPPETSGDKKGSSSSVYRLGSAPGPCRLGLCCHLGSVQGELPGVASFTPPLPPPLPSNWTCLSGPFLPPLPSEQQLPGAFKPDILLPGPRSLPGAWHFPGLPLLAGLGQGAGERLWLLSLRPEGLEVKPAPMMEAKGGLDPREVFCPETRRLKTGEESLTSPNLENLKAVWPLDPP
Method in brief: as §1

ETS2 = target: T8, ETS2 (Homo sapiens, UniProt P15036 1-469); conditions: protein: recombinant; tags: N-terminal GST; dsDNA, one strand shown
T8 sequence: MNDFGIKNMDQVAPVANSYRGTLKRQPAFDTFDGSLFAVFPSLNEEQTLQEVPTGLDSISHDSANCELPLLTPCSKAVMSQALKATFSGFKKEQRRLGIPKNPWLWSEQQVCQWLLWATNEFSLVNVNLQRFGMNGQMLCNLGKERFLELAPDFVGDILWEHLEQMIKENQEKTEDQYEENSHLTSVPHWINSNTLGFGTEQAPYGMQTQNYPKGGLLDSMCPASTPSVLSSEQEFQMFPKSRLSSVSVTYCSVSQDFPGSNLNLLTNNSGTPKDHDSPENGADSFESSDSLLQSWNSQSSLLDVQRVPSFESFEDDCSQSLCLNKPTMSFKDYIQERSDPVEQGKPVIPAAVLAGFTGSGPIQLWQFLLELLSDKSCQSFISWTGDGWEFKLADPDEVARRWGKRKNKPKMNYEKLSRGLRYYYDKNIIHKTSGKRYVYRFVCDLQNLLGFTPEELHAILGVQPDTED
Method in brief: as §1

SPDEF = target: T9, SPDEF (Homo sapiens, UniProt O95238 1-335); conditions: protein: recombinant; tags: N-terminal GST; dsDNA, one strand shown
T9 sequence: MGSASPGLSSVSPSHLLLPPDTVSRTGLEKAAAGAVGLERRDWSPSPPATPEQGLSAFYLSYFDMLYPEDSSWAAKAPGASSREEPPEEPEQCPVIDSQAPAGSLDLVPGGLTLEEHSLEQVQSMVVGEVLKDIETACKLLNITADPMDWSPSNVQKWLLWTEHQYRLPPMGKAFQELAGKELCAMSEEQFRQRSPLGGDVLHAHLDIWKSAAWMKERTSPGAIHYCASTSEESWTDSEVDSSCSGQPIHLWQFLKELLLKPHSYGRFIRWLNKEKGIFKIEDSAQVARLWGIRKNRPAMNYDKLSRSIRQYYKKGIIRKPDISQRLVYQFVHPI
Method in brief: as §1

ETV7 = target: T10, ETV7 (Homo sapiens, UniProt Q9Y603 1-341); conditions: protein: recombinant; tags: N-terminal GST; dsDNA, one strand shown
T10 sequence: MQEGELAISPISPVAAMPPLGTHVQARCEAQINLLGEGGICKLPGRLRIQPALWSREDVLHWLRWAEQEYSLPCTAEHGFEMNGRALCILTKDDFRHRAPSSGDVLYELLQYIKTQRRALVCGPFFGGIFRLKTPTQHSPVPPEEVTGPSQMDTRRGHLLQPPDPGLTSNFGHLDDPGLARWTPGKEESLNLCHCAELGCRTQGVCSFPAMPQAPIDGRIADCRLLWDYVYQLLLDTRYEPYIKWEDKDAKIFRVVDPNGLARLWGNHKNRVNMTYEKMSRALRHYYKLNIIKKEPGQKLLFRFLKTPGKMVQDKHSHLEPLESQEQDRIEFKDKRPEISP
Method in brief: as §1

ELF5 = target: T11, ELF5 (Homo sapiens, UniProt Q9UKW6-2 1-255); conditions: protein: recombinant; tags: N-terminal GST; dsDNA, one strand shown
T11 sequence: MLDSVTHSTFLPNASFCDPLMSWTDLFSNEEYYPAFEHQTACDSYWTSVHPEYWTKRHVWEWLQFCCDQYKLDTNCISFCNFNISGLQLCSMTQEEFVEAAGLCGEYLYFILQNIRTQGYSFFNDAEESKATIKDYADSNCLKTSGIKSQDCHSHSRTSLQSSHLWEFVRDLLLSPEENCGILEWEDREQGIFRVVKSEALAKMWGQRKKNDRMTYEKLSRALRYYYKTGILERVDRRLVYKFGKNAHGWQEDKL
Method in brief: as §1

ETV3 = target: T12, ETV3 (Homo sapiens, UniProt P41162-2 1-143); conditions: protein: recombinant; tags: N-terminal GST; dsDNA, one strand shown
T12 sequence: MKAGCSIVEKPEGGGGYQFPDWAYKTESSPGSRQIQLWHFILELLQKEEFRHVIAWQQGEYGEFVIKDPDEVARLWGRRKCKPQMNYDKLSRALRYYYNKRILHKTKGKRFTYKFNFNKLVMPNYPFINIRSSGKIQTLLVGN
Method in brief: as §1

ETV6 = ETV6 (Homo sapiens, UniProt P41212 1-452); conditions: protein: recombinant; tags: N-terminal GST; dsDNA, one strand shown
Method in brief: as §1

Chain of ETV5 (P41161 whole entry): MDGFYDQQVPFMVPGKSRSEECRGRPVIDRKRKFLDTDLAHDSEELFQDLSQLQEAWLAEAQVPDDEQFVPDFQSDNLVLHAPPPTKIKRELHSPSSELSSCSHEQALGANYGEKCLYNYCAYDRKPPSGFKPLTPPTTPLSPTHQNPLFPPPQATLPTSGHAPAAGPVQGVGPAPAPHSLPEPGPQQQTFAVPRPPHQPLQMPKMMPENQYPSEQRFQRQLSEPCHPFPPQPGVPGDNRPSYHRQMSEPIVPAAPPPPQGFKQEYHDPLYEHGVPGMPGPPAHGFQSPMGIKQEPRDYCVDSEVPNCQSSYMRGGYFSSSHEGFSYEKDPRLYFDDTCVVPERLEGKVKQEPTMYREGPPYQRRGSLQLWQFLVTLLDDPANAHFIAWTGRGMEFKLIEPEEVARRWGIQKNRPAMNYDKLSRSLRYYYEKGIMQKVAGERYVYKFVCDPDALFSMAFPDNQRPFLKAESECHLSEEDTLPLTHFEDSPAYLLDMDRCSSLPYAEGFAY
Chain of CRX (O43186 whole entry): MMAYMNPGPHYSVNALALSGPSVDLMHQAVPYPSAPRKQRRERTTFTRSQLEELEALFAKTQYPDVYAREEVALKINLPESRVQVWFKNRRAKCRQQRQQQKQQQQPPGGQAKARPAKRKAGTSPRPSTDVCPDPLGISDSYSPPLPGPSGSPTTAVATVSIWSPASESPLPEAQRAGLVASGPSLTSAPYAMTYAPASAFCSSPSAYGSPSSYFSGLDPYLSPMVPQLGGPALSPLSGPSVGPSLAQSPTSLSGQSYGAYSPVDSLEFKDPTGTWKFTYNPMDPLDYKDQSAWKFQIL
Chain of HSF1 (Q00613 whole entry): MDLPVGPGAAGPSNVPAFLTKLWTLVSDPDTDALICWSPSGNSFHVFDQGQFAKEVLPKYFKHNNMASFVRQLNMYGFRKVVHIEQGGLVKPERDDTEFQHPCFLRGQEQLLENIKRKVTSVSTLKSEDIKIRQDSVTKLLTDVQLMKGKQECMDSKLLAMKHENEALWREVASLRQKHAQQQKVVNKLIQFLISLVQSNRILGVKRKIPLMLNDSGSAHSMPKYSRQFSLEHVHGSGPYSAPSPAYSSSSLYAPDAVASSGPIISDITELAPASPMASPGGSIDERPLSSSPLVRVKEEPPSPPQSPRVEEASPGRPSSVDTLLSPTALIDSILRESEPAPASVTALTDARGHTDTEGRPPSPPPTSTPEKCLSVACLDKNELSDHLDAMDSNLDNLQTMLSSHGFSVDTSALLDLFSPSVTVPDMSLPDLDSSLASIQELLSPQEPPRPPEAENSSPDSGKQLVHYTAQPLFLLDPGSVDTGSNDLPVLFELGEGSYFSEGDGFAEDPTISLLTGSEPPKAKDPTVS
Chain of ETV1 (P50549 whole entry): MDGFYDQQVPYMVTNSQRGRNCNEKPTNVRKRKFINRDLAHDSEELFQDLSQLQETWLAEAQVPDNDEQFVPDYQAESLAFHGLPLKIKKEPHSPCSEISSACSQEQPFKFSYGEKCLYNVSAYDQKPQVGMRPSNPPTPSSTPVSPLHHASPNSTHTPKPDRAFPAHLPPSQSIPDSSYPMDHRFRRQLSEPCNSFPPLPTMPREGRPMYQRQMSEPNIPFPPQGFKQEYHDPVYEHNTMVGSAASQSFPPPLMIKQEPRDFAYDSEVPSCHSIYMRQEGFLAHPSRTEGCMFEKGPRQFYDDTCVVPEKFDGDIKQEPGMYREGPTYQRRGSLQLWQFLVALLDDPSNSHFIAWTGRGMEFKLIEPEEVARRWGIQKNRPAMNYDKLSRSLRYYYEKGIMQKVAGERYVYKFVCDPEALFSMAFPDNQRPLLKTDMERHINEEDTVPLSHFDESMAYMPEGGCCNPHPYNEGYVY
Chain of ELF4 (Q99607 whole entry): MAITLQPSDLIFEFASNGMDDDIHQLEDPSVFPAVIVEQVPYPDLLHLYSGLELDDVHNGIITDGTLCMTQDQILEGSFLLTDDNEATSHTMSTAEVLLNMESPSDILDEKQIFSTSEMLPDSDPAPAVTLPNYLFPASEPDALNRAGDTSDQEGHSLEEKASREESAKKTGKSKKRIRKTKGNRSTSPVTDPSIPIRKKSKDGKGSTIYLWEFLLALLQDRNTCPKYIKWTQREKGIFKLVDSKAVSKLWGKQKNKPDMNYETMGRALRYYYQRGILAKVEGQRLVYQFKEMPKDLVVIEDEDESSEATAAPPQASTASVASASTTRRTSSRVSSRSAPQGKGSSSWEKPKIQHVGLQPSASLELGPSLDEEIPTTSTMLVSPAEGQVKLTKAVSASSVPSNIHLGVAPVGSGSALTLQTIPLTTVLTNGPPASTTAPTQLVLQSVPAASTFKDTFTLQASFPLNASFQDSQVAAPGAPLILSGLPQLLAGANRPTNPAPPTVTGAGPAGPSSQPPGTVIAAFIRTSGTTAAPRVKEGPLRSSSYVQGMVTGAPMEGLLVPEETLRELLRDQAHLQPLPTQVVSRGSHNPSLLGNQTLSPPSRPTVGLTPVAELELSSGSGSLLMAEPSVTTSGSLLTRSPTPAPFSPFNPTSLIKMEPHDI
Chain of ETV6 (P41212 whole entry): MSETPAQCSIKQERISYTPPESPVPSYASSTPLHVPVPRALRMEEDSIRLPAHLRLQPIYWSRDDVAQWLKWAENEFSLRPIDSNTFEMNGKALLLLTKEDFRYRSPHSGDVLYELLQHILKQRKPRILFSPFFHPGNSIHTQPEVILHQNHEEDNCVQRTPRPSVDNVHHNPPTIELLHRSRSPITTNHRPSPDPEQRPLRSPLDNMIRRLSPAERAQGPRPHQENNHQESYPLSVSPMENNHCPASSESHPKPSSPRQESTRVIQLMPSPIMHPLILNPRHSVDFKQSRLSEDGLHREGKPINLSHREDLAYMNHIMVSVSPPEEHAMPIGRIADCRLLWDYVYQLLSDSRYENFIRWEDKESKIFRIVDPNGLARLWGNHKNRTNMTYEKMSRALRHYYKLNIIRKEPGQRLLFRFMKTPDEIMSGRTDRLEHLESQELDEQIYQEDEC

Sequence: CCAACT
- binding signal (FEV): 1.27 fold enrichment (6-mer frequency, TF over GST control)
- binding signal (ETV5): 1.16 fold enrichment (6-mer frequency, TF over GST control)
- binding signal (HSF1): 1.02 fold enrichment (6-mer frequency, TF over GST control)
- binding signal (SPIC): 1.4 fold enrichment (6-mer frequency, TF over GST control)
- binding signal (ELF4): 1.29 fold enrichment (6-mer frequency, TF over GST control)
- binding signal (ELK4): 1.27 fold enrichment (6-mer frequency, TF over GST control)
- binding signal (ETV2): 1.11 fold enrichment (6-mer frequency, TF over GST control)
- binding signal (ELF3): 1.21 fold enrichment (6-mer frequency, TF over GST control)
- binding signal (CRX): 1.01 fold enrichment (6-mer frequency, TF over GST control)
- binding signal (ETV1): 1.21 fold enrichment (6-mer frequency, TF over GST control)
- binding signal (ERF): 1.13 fold enrichment (6-mer frequency, TF over GST control)
- binding signal (ETV3L): 1.21 fold enrichment (6-mer frequency, TF over GST control)
- binding signal (ETS2): 1.24 fold enrichment (6-mer frequency, TF over GST control)
- binding signal (SPDEF): 1.27 fold enrichment (6-mer frequency, TF over GST control)
- binding signal (ETV7): 1.2 fold enrichment (6-mer frequency, TF over GST control)
- binding signal (ELF5): 1.17 fold enrichment (6-mer frequency, TF over GST control)
- binding signal (ETV3): 1.17 fold enrichment (6-mer frequency, TF over GST control)
- binding signal (ETV6): 1.18 fold enrichment (6-mer frequency, TF over GST control)
